Screening data: PubChem, National Center for Advancing Translational Sciences (NCATS)
This is a sample that favours compounds with a hit; in the whole collection about 15% have one here.
DT40 TDP1 no CPT: qHTS for Inhibitors of human tyrosyl-DNA phosphodiesterase 1 (TDP1): qHTS in cells in absence of CPT. DT40 Tdp1-/- hTDP1 cells, no CPT, ATP luminescence, 48 h. Potency, µM (series often up to 46.2 µM), without a hit: at the highest dose activity change, negative = growth inhibition, most hits filed as inhibitors. 420,000 tested, 15% active. AID 686978, 2013; note: nearly all actives have a fitted effect of over 55% in size
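Camptothecin absent (DMSO only). Human TDP1-complemented DT40 knockout cells, 400 cells/well, 37 °C for minimum 48 hr; ATP measured via CellTiter-Glo, 30 min dark incubation, luminescence.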
ELG1 repair inh: qHTS screen for small molecules that inhibit ELG1-dependent DNA repair in human embryonic kidney (HEK293T) cells expressing luciferase-tagged ELG1; HEK293T ELG1-luciferase reporter, luminescence, 16 h; DNA damage induced by 5-fluorouridine; Potency, µM (series often up to 46.1 µM), without a hit: at the highest dose activity change, negative = inhibition, most hits filed as inhibitors; 330,000 tested, 2.3% active; note: nearly all actives have a fitted effect of over 55% in size
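HEK293T cells expressing luciferase-tagged ELG1 (2,000/well) received 5-Fluorouridine plus compound or DMSO for 16 hr at 37 °C. Luciferase was read by ONE-Glo luminescence after 30 min at room temperature.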
Gal4-VP16 FLuc: VP16 counterscreen qHTS for inhibitors of ROR gamma transcriptional activity. Drosophila S2 Gal4-VP16 UAS-luciferase, luminescence, 20 h. Potency, µM (highest dose often 53.6 µM), for inactives: at the highest dose activity, negative = inhibition, usual class: inhibitors. 310,000 tested, 3.5% active. AID 2546, 2010;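 note: Gal4-VP16 expression switched on by copper sulfate through the metallothionein promoter; nearly all actives have a fitted effect of over 50% in size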
TDP1 cell CPT: qHTS for Inhibitors of human tyrosyl-DNA phosphodiesterase 1 (TDP1): qHTS in cells in presence of CPT | chicken DT40 Tdp1-/-;hTDP1 cells + 20 nM CPT, ATP luminescence, 48 h | Potency, µM (top dose mostly 46.2 µM), without a hit: at the highest dose activity change, negative = growth inhibition, most hits filed as inhibitors | 420,000 tested, 12% active; note: nearly all actives have a fitted effect of over 55% in size
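Cell growth measured by CellTiter-Glo luminescence after a minimum 48 h, 37 C compound exposure with 20 nM CPT in Tdp1-knockout DT40 cells stably expressing hTDP1, seeded 400/well; qHTS titration format.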
RORgamma inh: qHTS for inhibitors of ROR gamma transcriptional activity. Nuclear receptor ROR-gamma (Mus musculus), P51450. Drosophila S2 Gal4-RORgamma UAS-luciferase reporter, 20 h. Potency, µM (titrated, usually from 53.6 µM), inactives show top-dose activity change, negative = inhibition, usual class: inhibitors. 310,000 tested, 5.4% active; note: nearly all actives have a fitted effect of over 60% in size
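Luciferase reporter read in Schneider cells carrying Gal4-RORγ (mouse) and UAS-Photinus luciferase; cells given compound 1 h before 700 uM copper sulfate induction, then incubated 20 h at ambient temperature.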
12-LOX inh: Primary qHTS assay for inhibitors of human arachidonate 12S-lipoxygenase (ALOX12): Round 2; Potency, µM (titrated, usually from 108 µM), for inactives: at the highest dose activity change, negative = inhibition, most hits filed as inhibitors; purified 12hLO, xylenol orange hydroperoxide absorbance; 580,000 tested, 1.1% active; Polyunsaturated fatty acid lipoxygenase ALOX12 (Homo sapiens), P18054
Target sequence (P18054 whole entry, looked up): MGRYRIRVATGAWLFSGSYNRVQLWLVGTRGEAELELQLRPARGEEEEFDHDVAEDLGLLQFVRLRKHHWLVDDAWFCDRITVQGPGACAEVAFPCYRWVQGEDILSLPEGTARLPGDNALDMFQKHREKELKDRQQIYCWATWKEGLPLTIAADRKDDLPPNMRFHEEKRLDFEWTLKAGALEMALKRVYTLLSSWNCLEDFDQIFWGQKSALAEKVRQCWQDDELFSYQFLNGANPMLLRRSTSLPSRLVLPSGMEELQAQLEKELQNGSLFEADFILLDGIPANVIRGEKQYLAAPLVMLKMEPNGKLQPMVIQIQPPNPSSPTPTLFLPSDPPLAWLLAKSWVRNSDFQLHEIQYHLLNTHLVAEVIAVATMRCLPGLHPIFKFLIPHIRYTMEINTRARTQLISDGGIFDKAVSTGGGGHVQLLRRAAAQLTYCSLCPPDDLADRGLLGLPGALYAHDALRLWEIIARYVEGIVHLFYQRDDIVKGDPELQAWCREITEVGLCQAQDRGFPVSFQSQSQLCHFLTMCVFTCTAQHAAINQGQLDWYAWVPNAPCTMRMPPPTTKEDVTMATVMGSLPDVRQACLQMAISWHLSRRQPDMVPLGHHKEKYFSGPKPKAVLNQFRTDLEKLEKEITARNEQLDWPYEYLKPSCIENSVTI
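Hydroperoxide product was detected by ferrous iron/xylenol orange as the 573 to 405 nm absorbance ratio. Arachidonic acid at 40 uM (final) was turned over for 30 min at room temperature by 150 nM human 12hLO, pH 7.0 Hepes buffer, after 15 min compound preincubation.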
* marks the source's active call; other numbers are inactive results; ? = inconclusive; nt = not tested or not shown; [ ] = remark or other dose. Calls come from the whole dose curve; as a rule, active = well fitted curve in the direction sought with a large enough effect; inconclusive = small, poorly fitted or top-dose-only effect, or another doubt; inactive = no such curve, though single readings can be large; an effect the other way counts as inactive or inconclusive. % is set by controls: 0 for no effect and ±100 for the full control effect; potency is the fitted concentration of half-maximal effect.

SMILES | DT40 TDP1 no CPT | ELG1 repair inh | Gal4-VP16 FLuc | TDP1 cell CPT | RORgamma inh | 12-LOX inh
Cn1nc(CC(=O)Nc2ccc(Cl)cc2)c2ccccc2c1=O | nt | nt | nt | nt | nt | -12%
CC(C)c1ccc(S(=O)(=O)N2CCC(C(=O)Nc3nccs3)CC2)cc1 | nt | nt | nt | nt | nt | -7%
CNC(=S)NNC(=O)c1csc(C)c1C | nt | nt | nt | nt | nt | 8%
CC(=O)N1CCC(Cc2ccc(C(=O)N(C)C)cc2)CC1 | nt | nt | nt | nt | nt | 23%
Cc1c(C(=O)NC2=NCCS2)sc2cccc(F)c12 | nt | nt | nt | nt | nt | 1%
CCOC(=O)CSc1ccc(S(=O)(=O)N2CCCCC2)cc1[N+](=O)[O-] | -27% | 0% | -6% | 8% | 12% | 1%
CN1/C(=C\C=C2/C(=O)Oc3ccccc3C2=O)C(C)(C)c2ccccc21 | ? | -7% | -7% | ? | -21% | 12%
COc1ccc(C(=O)NCCNc2nc3c(C)cccc3cc2C#N)cc1 | 21µM* | nt | nt | ? | nt | ?
COc1ccc(C(CC(=O)Nc2ccc(Br)cn2)N2Cc3ccccc3C2=O)cc1 (stereo not given) | 23µM* | nt | nt | 5.2µM* | nt | -16%
COc1ccc(OC)c(NC(=O)C2CC(=O)Nc3c(-c4ccccc4OC)cnn32)c1 (stereo not given) | nt | nt | nt | nt | nt | -1%
CC(OC(=O)c1ccccc1NS(=O)(=O)c1cccc(C(F)(F)F)c1)C(=O)N(C)Cc1ccccc1 (stereo not given) | 23µM* | -18% | 0% | ? | ? | -4%
O=C(CCCSc1nc(-c2ccco2)cc(C(F)(F)F)n1)Nc1ccc2c(c1)OCO2 | 23µM* | nt | -15% | ? | -17% | 56%
Cc1ccc2oc(C(Cl)(Cl)Cl)cc(=O)c2c1 | 5.8µM* | -8% | ? | 4.6µM* | 5µM* | 1%[57.4 µM]
CCn1cc(S(=O)(=O)N2CCC(Cc3nc(-c4ccncc4)n[nH]3)C2)cn1 (stereo not given) | nt | nt | nt | nt | nt | 46%
NC(N)=Nc1ccc(C=C2C=Cc3ccccc32)cc1 | 9.2µM* | nt | nt | 9.2µM* | nt | ?
Cc1c(Cl)cccc1NC(=O)C(C)N1CCC(C(=O)NCc2ccccc2)CC1 (stereo not given) | nt | nt | nt | nt | nt | -22%
N#Cc1ccc(/C=C/C(=O)c2cccnc2)cc1 | 15µM* | ? | ? | 10µM* | 7.9µM* | -16%
Cc1ccc2nc(SCCC(=O)N[C@@H]3C[C@@H]4OCC[C@@H]43)cc(C)c2c1 | nt | nt | nt | nt | nt | -5%
CCn1c(N2CCN(S(=O)(=O)c3ccc(OC)cc3)CC2)nc2ccccc21 | ? | ? | -2% | ? | ? | 0%
COCCCNc1oc(/C=C/c2cc(OC)c(OC)c(OC)c2)nc1C#N | 23µM* | nt | nt | ? | nt | ?
CC(/C=C/c1cccc([N+](=O)[O-])c1)=N\NC(=O)c1ccncc1 | 23µM* | -6% | 10µM* | ? | 5µM* | -2%
Cc1ccc(CNC(=O)N[C@@H]2CN(Cc3cccnc3)C[C@H]2CN(C)C)cc1 | nt | nt | nt | nt | nt | 65%
COC(=O)c1ccc(NC(=O)CC2C(=O)N(c3cccc(OC)c3)C(=O)N2C(C)C)cc1 (stereo not given) | -21% | nt | nt | -29% | nt | -28%
N#Cc1c(N)n[nH]c1CCCNC(=O)c1cc(-c2cccs2)nc2ccccc12 | nt | nt | nt | nt | nt | 1%
Brc1ccccc1-c1nnc2sc(-c3ccc4c(c3)OCCO4)nn12 | 23µM* | ? | -3% | 12µM* | 18% | 5%
SMILES | DT40 TDP1 no CPT | ELG1 repair inh | Gal4-VP16 FLuc | TDP1 cell CPT | RORgamma inh | 12-LOX inh
Cc1cc(F)ccc1S(=O)(=O)NCC(c1cccnc1)N1CCc2ccccc21 (stereo not given) | 16µM* | ? | -6% | ? | 31% | ?
O=C(c1ccc(COc2c(F)c(F)cc(F)c2F)o1)N1CCN(c2ccc(Cl)cc2)CC1 | 16µM* | ? | -3% | 13µM* | -23% | -14%
CC1(C)CC(=O)C=C(C#CC2(O)CCCCC2)C1 | 5.2µM* | nt | nt | 7.3µM* | nt | -10%
CCCc1nnc(NC(=O)c2cc(=O)c3cc(Cl)c(C)cc3o2)s1 | nt | nt | nt | nt | nt | 22%
Cn1c(SCC(=O)Nc2nc3c(s2)CCCC3)nnc1-c1ccccc1 | -26% | -23% | 9% | ? | 22% | 0%
C/C(=N\Nc1nc2ccccc2[nH]1)c1ccc(N2CCOCC2)cc1 | 16µM* | ? | ? | ? | 3.2µM* | -11%
CC1CCC2(CC1)NC(=O)N(CC(=O)Nc1sc3c(c1C(N)=O)CCC3)C2=O (stereo not given) | -20% | 10% | 9% | ? | 18% | ?
CN1CCC2(C1)CN(Cc1ccccc1)c1ccc(C(=O)NCc3cccs3)cc12 (stereo not given) | nt | nt | nt | nt | nt | -8%[176 µM]
CC(C)C(=O)Nc1cccc(NC(=S)NC(=O)c2ccc([N+](=O)[O-])cc2)c1 | -11% | -16% | ? | -7% | 11µM* | -7%
COc1ccc2nc3oc(C(=O)N4CCN(c5cccc(Cl)c5)CC4)cc3cc2c1 | ? | ? | -6% | ? | ? | 21%
O=C(C=Cc1ccccc1)c1cccs1 | 16µM* | nt | nt | 18µM* | nt | -10%
COc1ccc(OC2CN(C(=O)c3ccc(C(F)(F)F)cc3)C2)cc1 | nt | nt | nt | nt | nt | 2%[6.33 µM]
CC(C)Cn1[nH]c2c3c(ccc2c1=O)C(=O)c1ccccc1C3=O | 16µM* | ? | -8% | 23µM* | ? | nt
COc1ccc(NC(=O)c2nn(-c3ccccc3C)c(=O)cc2OC)cc1 | nt | nt | nt | nt | nt | -17%
Cc1ccc(C)c(N2CCN(c3ccncc3N)CC2)c1 | 13µM* | -12% | -7% | 18µM* | -34% | 77%
Cc1cccc(NS(=O)(=O)c2ccc(C)c(C(=O)NCC(c3ccco3)N3CCCCC3)c2)c1 (stereo not given) | 18µM* | ? | nt | 21µM* | nt | 0%
CCOC(=O)c1c(NC(=O)c2ccco2)n(C2CCCCC2)c2nc3ccccc3nc12 | 8.2µM* | ? | ? | 7.3µM* | ? | ?
CCOc1cc2[nH]c(=O)n(Cc3ccc(C(=O)N4CCN(c5ccccc5)CC4)cc3)c(=O)c2cc1OCC | 5.8µM* | nt | nt | 12µM* | nt | 2%
Cc1cccc(Nc2nnc(SCC(=O)c3ccc(O)cc3O)s2)c1 | -27% | 1% | -1% | -7% | -18% | ?
